Assay results taken from PubChem BioAssay (NCI).
This is part of a sample that, as a whole, favours compounds with a hit. Of some 83,000 tested, about 20% had one in any assay.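 Cell lines were cultured in 96-well plates, exposed to a single compound concentration, and assessed for percent growth 48 hours later.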 Values without a mark were called inactive. Calls of active or inactive are those of the source. The calls were made as follows: active = growth percent below 10; inactive = the rest.

Tests used:
Assay in all cases: NCI-60 one-dose screen, 48 h (100 = growth as untreated, 0 = no growth, -100 = all killed)
Conditions in all cases: 10 µM unless noted
[1] = tested on: NCI-H23 lung
[2] = tested on: NCI-H226 lung
[3] = tested on: NCI-H322M lung
[4] = tested on: HOP-62 NSCLC
[5] = tested on: NCI-H460 lung
[6] = tested on: HOP-92 NSCLC
[7] = tested on: A549/ATCC NSCLC
[8] = tested on: 786-0 renal
[9] = tested on: COLO 205 colon
[10] = tested on: NCI-H522 lung

COC(=O)c1nc(-c2ccccc2)oc1S(=O)(=O)NCC(c1ccc(Cl)cc1)N1CCOCC1 (stereo not drawn)
growth [1]: 89.1%
growth [2]: 90.7%
growth [3]: 98.3%
growth [4]: 96.3%
growth [5]: 87.2%
growth [6]: 70.9%
growth [7]: 90.5%
growth [8]: 51.9%
growth [9]: 78.1%

O=C(Cc1ccccc1)Nc1cccc(N=Cc2ccccc2O)c1
growth [1]: 107%
growth [2]: 104%
growth [3]: 108%
growth [4]: 115%
growth [5]: 107%
growth [6]: 88.1%
growth [7]: 99.3%
growth [8]: 104%
growth [9]: 111%

COc1cc(C(=O)n2nc(N3CCOCC3)c3cc(-n4cccc4)ccc32)cc(OC)c1OC
growth [1]: 76.5%
growth [2]: 69.3%
growth [3]: 88.3%
growth [4]: 92.4%
growth [5]: 75.7%
growth [6]: 14.4%
growth [7]: 72.6%
growth [8]: 17.4%
growth [9]: 56.6%

CC1(C)CC(=O)c2c(nn(-c3ccc(Br)cc3)c2-c2cn(-c3ccccc3)nc2-c2cccnc2)C1
growth [1]: 90.4%
growth [2]: 98.4%
growth [3]: 93%
growth [4]: 81.3%
growth [5]: 97.5%
growth [6]: 87.2%
growth [7]: 92.5%
growth [8]: 100%
growth [9]: 105%

COC(=O)c1ccc(NC(=O)Nc2ccc(C(=O)OC)cc2)cc1
growth [1]: 113%
growth [2]: 99%
growth [3]: 104%
growth [4]: 106%
growth [5]: 110%
growth [6]: 85.7%
growth [7]: 94.7%
growth [8]: 105%
growth [9]: 104%

C[C@H](C(=O)N(CCc1ccc(Cl)c(Cl)c1)Cc1cncs1)[C@@H]1CC[C@H](C[C@H](C)n2cc(CN3CCC(c4ccc(Cl)cc4)CC3)nn2)O1
growth [1]: 98.2%
growth [2]: 85%
growth [3]: 92.7%
growth [4]: 101%
growth [5]: 103%
growth [6]: 106%
growth [7]: 96.3%
growth [8]: 93.2%
growth [9]: 97.6%

CN(C)S(=O)(=O)Oc1ccc(-c2sc3cc(OS(=O)(=O)N(C)C)ccc3c2C(=O)c2ccc(OCCN3CCCCC3)cc2)cc1
growth [1]: 74.4%
growth [2]: 64.6%
growth [3]: 87.9%
growth [4]: 49.8%
growth [5]: 32.2%
growth [6]: 28.5%
growth [7]: 52.7%
growth [8]: 21.5%
growth [9]: 36.1%

Clc1c(Cl)[n+](Cc2ccc3ccccc3c2)cn1Cc1ccc2ccccc2c1
growth [1]: 32.8%
growth [2]: 44.4%
growth [3]: 51%
growth [4]: -27.6% (active)
growth [5]: 26.1%
growth [6]: -12.1% (active)
growth [7]: 52.5%
growth [8]: -8.06% (active)
growth [9]: -73.9% (active)

O=C(CCl)NNc1nccc(Nc2ccc(S(=O)(=O)Nc3ccncc3)cc2)n1
growth [1]: 40.5%
growth [2]: 70.8%
growth [3]: 64.4%
growth [4]: 83.2%
growth [5]: 27.9%
growth [6]: 37.3%
growth [7]: 71.5%
growth [8]: 24.1%
growth [9]: 82.2%

CC1=CCC(OC(=O)C(C)(C)CC(O)(C(C)O)C(O)C2(C)C=CC(Cc3ccc(C(C)C)cc3)(C(C)C)CC2)(C(C)C)CC1 (stereo not drawn)
growth [1]: 95.6%
growth [2]: 92.3%
growth [3]: 93.7%
growth [4]: 99.2%
growth [5]: 103%
growth [6]: 84.9%
growth [10]: 91.2%
growth [7]: 98.5%
growth [8]: 99.9%
growth [9]: 103%

CN1CCN(c2ccc3nc4c(nc3c2C(F)(F)F)C(=O)c2ncccc2C4=O)CC1
growth [1]: -39.7% (active)
growth [2]: -78.9% (active)
growth [3]: 36.6%
growth [4]: -63.3% (active)
growth [5]: -56.6% (active)
growth [6]: 27.5%
growth [7]: -36.2% (active)
growth [8]: 36.7%
growth [9]: -95% (active)

Cc1nc2cc(O)c(O)cc2cc1Oc1ccc(NC(=O)Nc2ccc(Cl)c(Cl)c2)cc1
growth [1]: 62.8%
growth [2]: 38.3%
growth [3]: 94%
growth [4]: 35.7%
growth [5]: 62.1%
growth [6]: 37.5%
growth [7]: 50.5%
growth [8]: 103%
growth [9]: 34.7%

COc1cc(NC(=O)c2cncnc2Nc2ccc3c(ccn3Cc3ccccn3)c2)cc(OC)c1
growth [1]: 68.6%
growth [2]: 76.1%
growth [3]: 76.4%
growth [4]: 43.9%
growth [5]: 20.5%
growth [6]: 54.2%
growth [7]: 53.9%
growth [8]: 49.4%
growth [9]: 44.9%

O=C(Nc1ncc(Cc2ccccc2)s1)c1ccc2c(c1)OCCCO2
growth [1]: 29.1%
growth [2]: 46.2%
growth [3]: 45.4%
growth [4]: 31.9%
growth [5]: 15.2%
growth [6]: 58.7%
growth [7]: 33.5%
growth [8]: 36.3%
growth [9]: 12%

C=C1C(=O)O[C@H]2[C@H]1CC/C(COC(=O)NCc1ccc(Cn3c(=O)sn(-c4ccc(C#N)cc4)c3=O)cc1)=C\CC[C@@]1(C)O[C@@H]21
growth [1]: 78.2%
growth [2]: 95.5%
growth [3]: 104%
growth [4]: 92.2%
growth [5]: 104%
growth [6]: 26.1%
growth [7]: 96.7%
growth [8]: 66.1%
growth [9]: 38.1%

NC1=Nc2cc(OCCCCN3Cc4ccccc4C3)c(OCC3CC3)cc2C12CCCC2
growth [1]: 66.9%
growth [2]: 37.7%
growth [3]: 75.7%
growth [4]: 73.2%
growth [5]: 23.2%
growth [6]: 29.4%
growth [7]: 67.5%
growth [8]: 56.2%
growth [9]: -74.5% (active)

COc1ccccc1C(=O)Nc1cccc(NC(=O)c2ccoc2C)c1
growth [1]: 47.5%
growth [2]: 70.7%
growth [3]: 59.5%
growth [4]: 49.5%
growth [5]: 13.9%
growth [6]: 47.2%
growth [10]: 13.9%
growth [7]: 28.2%
growth [8]: 32.9%
growth [9]: 39.2%

COc1ccc(CNc2c3ccccc3nc3ccccc23)c(OC)c1
growth [1]: 34.9%
growth [2]: 46.3%
growth [3]: 40%
growth [4]: 47.2%
growth [5]: 16.6%
growth [6]: -13.6% (active)
growth [7]: 35.2%
growth [8]: 39.1%
growth [9]: 24.6%

COc1ccccc1N(C(C)=O)C1=C(Cl)C(=O)c2ccccc2C1=O
growth [1]: -12.1% (active)
growth [2]: 23.7%
growth [3]: 38%
growth [4]: 38.6%
growth [5]: 4.81% (active)
growth [6]: -14.9% (active)
growth [7]: 8.36% (active)
growth [8]: 37.2%
growth [9]: -11.7% (active)

Cc1ccc(-c2nc(-c3cn(C)c4ncccc34)cs2)cc1
growth [1]: -7.81% [100 µM] (active)
growth [2]: -35.3% [100 µM] (active)
growth [3]: -32% [100 µM] (active)
growth [4]: -63.3% [100 µM] (active)
growth [5]: -48.5% [100 µM] (active)
growth [6]: -47.2% [100 µM] (active)
growth [10]: 6.25% [100 µM] (active)
growth [7]: 7.36% [100 µM] (active)
growth [8]: -52.8% [100 µM] (active)
growth [9]: -60.5% [100 µM] (active)

COc1cc(/C=C/C(=O)c2ccc(-n3cc(CN4CCN(c5cc6c(cc5F)c(=O)c(C(=O)O)cn6C5CC5)CC4)nn3)cc2)ccc1O
growth [1]: 91.4%
growth [2]: 82.1%
growth [3]: 80.2%
growth [4]: 67.7%
growth [5]: 66.7%
growth [6]: 79.3%
growth [10]: 83.9%
growth [7]: 71.6%
growth [8]: 53.9%
growth [9]: 106%

CCOC(=O)C(=Cc1ccc(-c2ccccc2)cc1)C(=O)OCC
growth [1]: 38.6%
growth [2]: 46.5%
growth [3]: 78.4%
growth [4]: 73.7%
growth [5]: 78%
growth [6]: 63.2%
growth [7]: 49.6%
growth [8]: 43.1%
growth [9]: 55.6%

COc1ccc(-c2nc(/C=C3\C(=O)N(C)c4ccccc43)c3ccccn23)cc1
growth [1]: 76.2%
growth [2]: 63.8%
growth [3]: 88.3%
growth [4]: 62.7%
growth [5]: 63.4%
growth [6]: 84.1%
growth [7]: 88.7%
growth [8]: 38.3%
growth [9]: 119%

COc1cnc2c(c1)C(=O)c1c-2n(CCCCl)c(=O)c2ccncc12
growth [1]: 58%
growth [2]: 69.5%
growth [3]: 78.4%
growth [4]: 58.2%
growth [5]: 18.6%
growth [6]: 110%
growth [7]: 69.3%
growth [8]: 83.6%
growth [9]: 19.7%

Cc1nn(-c2ccccc2)c(N)c1N=C1NC(=O)/C(=C/c2ccc(Br)cc2)S1
growth [1]: 75.8%
growth [2]: 78.4%
growth [3]: 83.5%
growth [4]: 59.6%
growth [5]: 93.1%
growth [6]: 65.6%
growth [7]: 74.3%
growth [8]: 94.6%
growth [9]: 101%

CCc1n(Cc2ccc3ccccc3n2)cc[n+]1Cc1ccc2ccccc2n1
growth [1]: 16%
growth [2]: 48.4%
growth [3]: 73.1%
growth [4]: 40.9%
growth [5]: 34.8%
growth [6]: -11.9% (active)
growth [7]: 57.4%
growth [8]: 77.6%
growth [9]: -38.9% (active)

c1ccc2c(c1)CCCc1nnc3nc4ccccc4n3c1-2
growth [1]: 46.7%
growth [2]: 51.2%
growth [3]: 48.2%
growth [4]: 34.8%
growth [5]: 25.8%
growth [6]: -2.09% (active)
growth [10]: 55.6%
growth [7]: 29.9%
growth [8]: 34.2%
growth [9]: 12%
